Calls of active or inactive are those of the source. How the source made its calls: active means hit-call score of the fitted dose curve at least 0.9, where 1 is the maximum; inactive means score below 0.9.
Target: Cellular tumor antigen p53 (Homo sapiens) (UniProt P04637)
Assay: ATG_p53_CIS: Attagene CIS-FACTORIAL HepG2 Assay for human p53 Transcription Factor (AID 2282994)
Conditions: HepG2 p53 cis-element reporter, Attagene mRNA; actives raise or lower the signal
Procedure, shortened: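 Endogenous p53 activity read in transiently transfected HepG2 from a cis-element-driven reporter transcript after 24 h exposure. RNA reverse-transcribed, PCR-amplified, fluorescently labelled and sized by capillary electrophoresis; gain or loss fitted against DMSO baseline.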

Cellular tumor antigen p53 (Homo sapiens), sequence (P04637 whole entry, looked up): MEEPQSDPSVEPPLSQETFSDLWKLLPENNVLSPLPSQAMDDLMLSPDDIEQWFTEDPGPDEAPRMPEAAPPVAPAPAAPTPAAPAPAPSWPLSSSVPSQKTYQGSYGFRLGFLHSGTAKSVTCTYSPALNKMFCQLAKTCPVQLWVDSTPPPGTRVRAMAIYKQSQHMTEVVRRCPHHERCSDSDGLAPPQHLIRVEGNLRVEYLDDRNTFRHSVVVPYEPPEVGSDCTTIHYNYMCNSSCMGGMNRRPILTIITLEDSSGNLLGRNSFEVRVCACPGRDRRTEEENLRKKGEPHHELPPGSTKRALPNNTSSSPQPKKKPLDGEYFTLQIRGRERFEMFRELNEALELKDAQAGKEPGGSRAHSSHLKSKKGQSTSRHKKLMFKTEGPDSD

AC50, active:
C=CC(=O)OCCC#N 164 µM, CCC(C)c1cc([N+](=O)[O-])cc([N+](=O)[O-])c1OC(=O)OC(C)C (stereo not given) 25 µM

outcome, inactive:
Cc1ncc([N+](=O)[O-])n1CCO, C=C(C)C(=O)OCCOCCOCCOC(=O)C(=C)C, C/C=C(\C)C(=O)OCCc1ccccc1, O=CCc1ccccc1, CCCC(=O)C(CC)Sc1ccoc1C (stereo not given), Nc1ccc2c(O)cc(S(=O)(=O)O)cc2c1, COC(CC(C)CCCC(C)(C)O)OC (stereo not given), CCC1CCCCC1, CCCCCCCCCC(C)C=O (stereo not given), CC(C)NCC(O)COc1ccc(CC(N)=O)cc1 (stereo not given), CCCCCCOC(=O)C(C)C, O=C(O)CCCCCCCCCCCC(=O)O, CCCC(O)C(O)CO (stereo not given), CCc1ccc(O)c(OC)c1, CC(C)c1ccccc1O, C=C(C)C(=O)OCCOC1CC2CC1C1C=CCC21 (stereo not given), CCOc1ccc(N=Nc2ccc(C=Cc3ccc(N=Nc4ccc(OCC)cc4)cc3S(=O)(=O)O)c(S(=O)(=O)O)c2)cc1, COC(=O)c1ccc(C)cc1C1=NC(C)(C(C)C)C(=O)N1 (stereo not given) (tested in a mixture with another compound), CC(=O)c1ccccn1, CCCCSCCCC, CCN(CCN)c1cccc(C)c1, CCCC(C)=O, OCC(O)c1ccccc1 (stereo not given), Cc1occc(=O)c1OC(=O)C(C)C, CCOc1ccccc1O, O=C1NC2NC(=O)NC2N1 (stereo not given), COc1cccc(OC)c1O, CC(C)(CO)[C@@H](O)C(=O)NCCC(=O)O

From PubChem BioAssay (EPA / NIEHS)
